A selection: hits, their analogues and other compounds. The true share with any hit is near 3.3%.
GSIS activator: primary screen for activators of insulin secretion dependent on glucose, INS-1E cells, GLuc reporter luminescence. INS-1E GLuc reporter insulin secretion, 2-3 h. activation, % at 16.6 µM. 370,000 tested, 0.61% active;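 active means lowest replicate activation of at least 40%, so every replicate reaches that level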;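 further: 0% = median of neutral control wells and 100% = median of IBMX positive control wells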
SIRT5 inh: inhibitors of human sirtuin-5 desuccinylase; Purified SirT5, succinyl-peptide AMC, trypsin-coupled fluorescence; inhibition, % at 15 µM; Q9NXA8; 330,000 tested, 1.1% active; AID 652115; in the data active means inhibition above about 15%
Target sequence (Q9NXA8 whole entry, looked up): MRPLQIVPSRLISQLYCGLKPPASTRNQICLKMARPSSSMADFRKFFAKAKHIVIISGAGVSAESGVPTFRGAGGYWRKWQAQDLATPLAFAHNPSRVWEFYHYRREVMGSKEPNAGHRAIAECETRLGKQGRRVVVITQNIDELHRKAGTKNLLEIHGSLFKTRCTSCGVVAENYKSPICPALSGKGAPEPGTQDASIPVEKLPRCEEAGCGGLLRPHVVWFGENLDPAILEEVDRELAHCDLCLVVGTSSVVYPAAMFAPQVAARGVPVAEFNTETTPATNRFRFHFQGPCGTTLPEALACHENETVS
FGF22 binding: shifts melting point of recombinant human FGF22 | recombinant FGF22 thermal shift, SYPRO orange fluorescence; percent of sucrose octasulfate shift, DMSO zero | activity (Tm shift, normalised), % at 9.99 µM | 340,000 tested, 1.5% active | AID 651658;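 active means mean Tm shift, scaled 0 neutral to 100 positive control, at about 1.3% or above, every replicate too, limit read from the data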
Casp6 inh: caspase-6 (human) enzyme inhibition | P55212 | purified caspase-6, Z-VEID-R110 cleavage fluorescence | inhibition, % at 12.5 µM | 350,000 tested, 0.53% active | AID 686996;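 active means mean inhibition across replicates at least about 35%, with every replicate also reaching that limit, limit read from the data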;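 further: 0% = median of neutral control wells and 100% = no fluorescence left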
Target sequence (P55212 24-179 limits assumed): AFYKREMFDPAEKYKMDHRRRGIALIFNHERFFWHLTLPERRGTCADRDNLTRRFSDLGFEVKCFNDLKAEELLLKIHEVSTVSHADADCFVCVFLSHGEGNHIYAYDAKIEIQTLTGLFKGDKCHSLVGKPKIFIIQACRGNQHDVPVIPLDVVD
Target sequence (P55212 194-293 limits assumed): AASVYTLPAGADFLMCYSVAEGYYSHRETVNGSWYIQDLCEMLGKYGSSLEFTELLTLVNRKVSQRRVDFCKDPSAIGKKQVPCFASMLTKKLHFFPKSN
ERAP1 inh: blocks human ERAP1 aminopeptidase activity. inhibition, % at 10.7 µM. 340,000 tested, 0.15% active. Q9NZ08. recombinant ERAP1, Leu-AMC fluorescence, 60 min;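 active means mean replicate inhibition of at least 30%, or all replicates individually reaching that 30% level; inactive means mean below 30% and not every replicate reaching it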;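 further: 0% = neutral control wells and 100% = L-leucinethiol positive control wells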
Active calls of the source: *.

Results for Cc1ccc(NS(=O)(=O)c2cccc(C(=O)NCC(c3cccs3)N(C)C)c2)cc1 (centres undefined) ?
GSIS activator: -13; SIRT5 inh: 15; FGF22 binding: 43*; Casp6 inh: -4; ERAP1 inh: 3

How did C/C(=N\NC(=O)COc1ccc(C)cc1Br)c1cc([N+](=O)[O-])cs1 do in these assays?
GSIS activator: 11; FGF22 binding: 43*; Casp6 inh: 2; ERAP1 inh: 0

What do the screens show for `CO[C@H]1CN(C)C(=O)c2cc(NC(=O)NC(C)C)ccc2OC[C@H](C)N(Cc2cncnc2)C[C@@H]1C`?
GSIS activator: 2

What do the screens show for `O=C(/C=C\c1ccco1)NC(=S)Nc1ccccc1O`?
GSIS activator: -4; SIRT5 inh: 3; FGF22 binding: 0; Casp6 inh: 49*

Results for CCCC(=O)Nc1ccc2c(c1)OC[C@H](C)N(C(=O)CC)C[C@@H](C)[C@H](OC)CN(C)C2=O ?
GSIS activator: 7; SIRT5 inh: 0; FGF22 binding: 0; Casp6 inh: 2; ERAP1 inh: -2

Results for Cc1ccc(/C=N/n2c(-c3cccnc3)n[nH]c2=S)s1 ?
GSIS activator: 40*

Results for CC/C(=C\C1CCCCC1)C(NP(=O)(c1ccccc1)c1ccccc1)c1ccccc1 (centres undefined) ?
GSIS activator: 72; SIRT5 inh: 22*; FGF22 binding: 0; Casp6 inh: -2; ERAP1 inh: -2

What do the screens show for `Cc1ccc(CNC(=O)CNC(=O)[C@@H]2Cc3ccccc3CN2)cc1`?
GSIS activator: 38; SIRT5 inh: 37*; FGF22 binding: 0; Casp6 inh: -2; ERAP1 inh: -5

Results for CCCC(=O)OCCNc1cc(Sc2nc3ccccc3[nH]2)c2nonc2c1[N+](=O)[O-] ?
GSIS activator: 76*

What do the screens show for `CCOC(=O)c1cc2c(n(-c3ccc(Cl)cc3)c1=O)CCCC2=O`?
GSIS activator: 9; SIRT5 inh: -2; FGF22 binding: 44*; Casp6 inh: -4; ERAP1 inh: -4

Results for Cc1c(C(C)C)c(=O)n(-c2ccc(S(=O)(=O)NC3CCCCC3)cc2)n1C ?
GSIS activator: -23; SIRT5 inh: 1; FGF22 binding: 0; Casp6 inh: 3; ERAP1 inh: 0

How did COc1ccc(OCC(O)CN(CCO)CC(O)Cn2ccc3ccccc32)cc1 (centres undefined) do in these assays?
GSIS activator: -5; SIRT5 inh: 3; FGF22 binding: 43*; Casp6 inh: 0; ERAP1 inh: 0

What do the screens show for `CC(C)c1ccc(/C=N/NC(=O)c2cccc(S(=O)(=O)N3CCOCC3)c2)cc1`?
GSIS activator: 2; SIRT5 inh: 0; FGF22 binding: 44*; Casp6 inh: 2; ERAP1 inh: -5

Results for CCOc1cccc(/C=N/NC(=S)Nc2ccccc2[N+](=O)[O-])c1O ?
GSIS activator: 3; SIRT5 inh: -2; FGF22 binding: 0; Casp6 inh: -1; ERAP1 inh: 0

How did COCCNc1c([N+](=O)[O-])c(=O)n(-c2ccccc2)c2ccccc12 do in these assays?
GSIS activator: 10

Results for O=C(Nc1ccc(O)cc1)c1ccccc1OCc1ccccc1 ?
GSIS activator: 6; SIRT5 inh: 3; FGF22 binding: 0; Casp6 inh: 0; ERAP1 inh: 3

What do the screens show for `CCC(=O)N[C@H]1CC[C@@H](CCNC(=O)Nc2ccc(C(F)(F)F)cc2)O[C@H]1CO`?
GSIS activator: 4; SIRT5 inh: -2; FGF22 binding: 0; Casp6 inh: 0; ERAP1 inh: -2

What do the screens show for `Cc1cccn2c(=O)c(C=O)c(N3CCN(c4ccccc4)CC3)nc12`?
GSIS activator: -1; SIRT5 inh: 2; FGF22 binding: 43*; Casp6 inh: 3; ERAP1 inh: 4

Results for C[C@@H]1C=CCCO[C@]12C(=O)N(Cc1ccc(F)cc1)c1cccc(Br)c12 ?
GSIS activator: 6; SIRT5 inh: 0; FGF22 binding: 0; Casp6 inh: -3; ERAP1 inh: 2

Results for CCCCCCCCNCCS(=O)(=O)NCCCCCCCC ?
GSIS activator: 682*; SIRT5 inh: -2; FGF22 binding: 0; Casp6 inh: -3; ERAP1 inh: 3

Results for COc1ccccc1-c1cnc2c(c1)C(=O)N([C@@H](C)CO)C[C@@H](C)[C@@H](CN(C)C(=O)c1ccccc1)O2 ?
GSIS activator: 12; FGF22 binding: 0

How did CC(C)c1ccc(S(=O)(=O)N2CCN(C(=O)c3ccco3)CC2)cc1 do in these assays?
SIRT5 inh: 2; FGF22 binding: 44*; Casp6 inh: -2; ERAP1 inh: 8

How did O=C(O)Cn1c2ccccc2c2ccccc21 do in these assays?
GSIS activator: 11; SIRT5 inh: -1; FGF22 binding: 42; Casp6 inh: 0; ERAP1 inh: 0

Results for O=C(CSc1nccc(=O)[nH]1)NN(c1ccccc1)c1ccccc1 ?
GSIS activator: 1; SIRT5 inh: 0; FGF22 binding: 0; Casp6 inh: 2; ERAP1 inh: 0

How did CCCNC(=O)N(C)C[C@H]1Oc2cc(-c3cncnc3)ccc2S(=O)(=O)N([C@@H](C)CO)C[C@H]1C do in these assays?
GSIS activator: 5; SIRT5 inh: -3; FGF22 binding: 0; Casp6 inh: 1; ERAP1 inh: 0

How did CCCCc1ccc(NC(=O)COc2ccc(C(=O)Nc3ccccc3OCC)cc2)cc1 do in these assays?
GSIS activator: 71*

What do the screens show for `Cc1ccc(S(=O)(=O)N2[C@@H](c3ccc(C#N)cc3)C(C(=O)O)=C[C@H]2CC2CCCC2)cc1`?
GSIS activator: -3; SIRT5 inh: 0; FGF22 binding: 1.4*; Casp6 inh: 15; ERAP1 inh: 13

Results for COc1ccc(N2CCN(C(=O)CCNS(=O)(=O)c3ccc(C)cc3)CC2)cc1 ?
GSIS activator: 45; SIRT5 inh: -6; FGF22 binding: 0; Casp6 inh: 36*; ERAP1 inh: 2

Results for CCCN(CCC)S(=O)(=O)c1ccc(C(=O)NCc2ccco2)cc1 ?
GSIS activator: -5; SIRT5 inh: -3; FGF22 binding: 0; Casp6 inh: -2; ERAP1 inh: -4

Results for CCCCCc1ccc(-c2nnc(N)s2)cc1 ?
GSIS activator: 23; SIRT5 inh: -2; FGF22 binding: 43*; Casp6 inh: 1; ERAP1 inh: -6
